# Experimental data taken from the supplement of paper PMC12282887.
# ± gives the standard deviation of the averaged measurements.
# Tests used:
# Assay in all cases: promoter activity interaction Z-score (Lux/OD deviation from empty-vector control); higher = stronger promoter induction by the compound
# [1] = system: E. coli BW25113 acrABp lux reporter
# Summary of the method: (§1)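 At 37°C, E. coli BW25113 reporter cultures in 40 µl LB Lennox in 384-well plates were read for OD600 and luminescence every 30 min for 12 h. Windows were 0–8 h for wild type and 1–9 h for deletion strains, and wells under 10% of the median growth value were removed. The score is the Z-transformed residual of growth-normalised luminescence against a control fit.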
# [2] = system: E. coli BW25113 micFp lux reporter
# Summary of the method: as §1
# [3] = system: E. coli BW25113 ompFp lux reporter
# Summary of the method: as §1
# [4] = system: E. coli BW25113 robp lux reporter
# Summary of the method: as §1
# [5] = system: E. coli BW25113 soxSp lux reporter
# Summary of the method: as §1
# [6] = system: E. coli BW25113 tolCp lux reporter
# Summary of the method: as §1
# [7] = 17.8 µg/ml, genetic background: wild type
# [8] = 17.8 µg/ml, genetic background: ΔmarA
# [9] = 17.8 µg/ml, genetic background: Δrob
# [10] = 17.8 µg/ml, genetic background: ΔsoxS
# [11] = 35.7 µg/ml, genetic background: wild type
# [12] = 35.7 µg/ml, genetic background: ΔmarA
# [13] = 35.7 µg/ml, genetic background: Δrob
# [14] = 35.7 µg/ml, genetic background: ΔsoxS
# [15] = 71.3 µg/ml, genetic background: wild type
# [16] = 71.3 µg/ml, genetic background: ΔmarA
# [17] = 71.3 µg/ml, genetic background: Δrob
# [18] = 71.3 µg/ml, genetic background: ΔsoxS
# [19] = 142.7 µg/ml, genetic background: wild type
# [20] = 142.7 µg/ml, genetic background: ΔmarA
# [21] = 142.7 µg/ml, genetic background: Δrob
# [22] = 142.7 µg/ml, genetic background: ΔsoxS
smiles,measurement,setting,value
O=C(/C=C/C=C/c1ccc2c(c1)OCO2)N1CCCCC1 [Piperine],promoter activity interaction Z-score,[1]; [7],0.246 ± 0.24
same,promoter activity interaction Z-score,[1]; [8],2.16 ± 0.78
same,promoter activity interaction Z-score,[1]; [9],-0.45 ± 0.37
same,promoter activity interaction Z-score,[1]; [10],-0.228 ± 0.025
same,promoter activity interaction Z-score,[1]; [11],-0.267 ± 0.27
same,promoter activity interaction Z-score,[1]; [12],-0.218 ± 0.58
same,promoter activity interaction Z-score,[1]; [13],-0.35 ± 0.11
same,promoter activity interaction Z-score,[1]; [14],-0.339 ± 0.26
same,promoter activity interaction Z-score,[1]; [15],0.114 ± 0.35
same,promoter activity interaction Z-score,[1]; [16],1.19 ± 0.28
same,promoter activity interaction Z-score,[1]; [17],-0.349 ± 0.35
same,promoter activity interaction Z-score,[1]; [18],-0.246 ± 0.6
same,promoter activity interaction Z-score,[1]; [19],-0.023 ± 0.22
same,promoter activity interaction Z-score,[1]; [20],0.484 ± 0.7
same,promoter activity interaction Z-score,[1]; [21],-0.275 ± 0.24
same,promoter activity interaction Z-score,[1]; [22],0.0345 ± 0.17
same,promoter activity interaction Z-score,[2]; [7],0.0366 ± 0.31
same,promoter activity interaction Z-score,[2]; [8],-0.191 ± 0.14
same,promoter activity interaction Z-score,[2]; [9],0.0158 ± 0.19
same,promoter activity interaction Z-score,[2]; [10],-0.381 ± 0.062
same,promoter activity interaction Z-score,[2]; [11],-0.332 ± 0.016
same,promoter activity interaction Z-score,[2]; [12],-0.0943 ± 0.12
same,promoter activity interaction Z-score,[2]; [13],0.0827 ± 0.3
same,promoter activity interaction Z-score,[2]; [14],-0.204 ± 0.038
same,promoter activity interaction Z-score,[2]; [15],0.0474 ± 0.091
same,promoter activity interaction Z-score,[2]; [16],-0.151 ± 0.15
same,promoter activity interaction Z-score,[2]; [17],-0.00444 ± 0.34
same,promoter activity interaction Z-score,[2]; [18],-0.417 ± 0.16
same,promoter activity interaction Z-score,[2]; [19],0.0188 ± 0.37
same,promoter activity interaction Z-score,[2]; [20],0.0457 ± 0.14
same,promoter activity interaction Z-score,[2]; [21],-0.043 ± 0.02
same,promoter activity interaction Z-score,[2]; [22],-0.135 ± 0.14
same,promoter activity interaction Z-score,[3]; [7],-0.0829 ± 0.54
same,promoter activity interaction Z-score,[3]; [8],-1.35 ± 0.34
same,promoter activity interaction Z-score,[3]; [9],-0.822 ± 0.25
same,promoter activity interaction Z-score,[3]; [10],-0.433 ± 0.063
same,promoter activity interaction Z-score,[3]; [11],-0.415 ± 0.064
same,promoter activity interaction Z-score,[3]; [12],-1.08 ± 0.24
same,promoter activity interaction Z-score,[3]; [13],-0.634 ± 0.12
same,promoter activity interaction Z-score,[3]; [14],-0.567 ± 0.14
same,promoter activity interaction Z-score,[3]; [15],-0.476 ± 0.17
same,promoter activity interaction Z-score,[3]; [16],-1.71 ± 0.16
same,promoter activity interaction Z-score,[3]; [17],-0.778 ± 0.1
same,promoter activity interaction Z-score,[3]; [18],-1.09 ± 0.28
same,promoter activity interaction Z-score,[3]; [19],-0.342 ± 0.011
same,promoter activity interaction Z-score,[3]; [20],-0.966 ± 0.094
same,promoter activity interaction Z-score,[3]; [21],-0.486 ± 0.29
same,promoter activity interaction Z-score,[3]; [22],-0.548 ± 0.51
same,promoter activity interaction Z-score,[4]; [7],0.172 ± 0.75
same,promoter activity interaction Z-score,[4]; [8],-0.36 ± 0.095
same,promoter activity interaction Z-score,[4]; [9],0.172 ± 1.4
same,promoter activity interaction Z-score,[4]; [10],-0.316 ± 0.4
same,promoter activity interaction Z-score,[4]; [11],0.097 ± 0.42
same,promoter activity interaction Z-score,[4]; [12],-1.12 ± 0.12
same,promoter activity interaction Z-score,[4]; [13],-0.276 ± 0.084
same,promoter activity interaction Z-score,[4]; [14],-0.113 ± 0.51
same,promoter activity interaction Z-score,[4]; [15],-0.241 ± 0.27
same,promoter activity interaction Z-score,[4]; [16],-0.584 ± 0.63
same,promoter activity interaction Z-score,[4]; [17],0.349 ± 1.6
same,promoter activity interaction Z-score,[4]; [18],-0.312 ± 0.18
same,promoter activity interaction Z-score,[4]; [19],1.83 ± 1.8
same,promoter activity interaction Z-score,[4]; [20],0.000795 ± 0.15
same,promoter activity interaction Z-score,[4]; [21],0.186 ± 0.23
same,promoter activity interaction Z-score,[4]; [22],0.201 ± 0.43
same,promoter activity interaction Z-score,[5]; [7],0.109 ± 0.15
same,promoter activity interaction Z-score,[5]; [8],-0.193 ± 0.12
same,promoter activity interaction Z-score,[5]; [9],0.0591 ± 0.33
same,promoter activity interaction Z-score,[5]; [10],-0.222 ± 0.045
same,promoter activity interaction Z-score,[5]; [11],-0.168 ± 0.034
same,promoter activity interaction Z-score,[5]; [12],-0.0932 ± 0.073
same,promoter activity interaction Z-score,[5]; [13],0.0518 ± 0.4
same,promoter activity interaction Z-score,[5]; [14],-0.0694 ± 0.036
same,promoter activity interaction Z-score,[5]; [15],0.0967 ± 0.17
same,promoter activity interaction Z-score,[5]; [16],-0.245 ± 0.091
same,promoter activity interaction Z-score,[5]; [17],0.0476 ± 0.29
same,promoter activity interaction Z-score,[5]; [18],-0.421 ± 0.13
same,promoter activity interaction Z-score,[5]; [19],-0.0465 ± 0.24
same,promoter activity interaction Z-score,[5]; [20],-0.324 ± 0.079
same,promoter activity interaction Z-score,[5]; [21],-0.0385 ± 0.2
same,promoter activity interaction Z-score,[5]; [22],-0.403 ± 0.12
same,promoter activity interaction Z-score,[6]; [7],0.553 ± 0.54
same,promoter activity interaction Z-score,[6]; [8],0.188 ± 1.3
same,promoter activity interaction Z-score,[6]; [9],0.472 ± 2.8
same,promoter activity interaction Z-score,[6]; [10],-0.947 ± 0.95
same,promoter activity interaction Z-score,[6]; [11],0.236 ± 0.38
same,promoter activity interaction Z-score,[6]; [12],-0.452 ± 0.27
same,promoter activity interaction Z-score,[6]; [13],-0.598 ± 1.4
same,promoter activity interaction Z-score,[6]; [14],-0.521 ± 0.018
same,promoter activity interaction Z-score,[6]; [15],0.515 ± 0.49
same,promoter activity interaction Z-score,[6]; [16],-0.357 ± 0.42
same,promoter activity interaction Z-score,[6]; [17],-0.0523 ± 0.77
same,promoter activity interaction Z-score,[6]; [18],0.108 ± 1.1
same,promoter activity interaction Z-score,[6]; [19],0.274 ± 0.22
same,promoter activity interaction Z-score,[6]; [20],0.331 ± 2.3
same,promoter activity interaction Z-score,[6]; [21],-0.437 ± 0.62
same,promoter activity interaction Z-score,[6]; [22],-0.524 ± 0.86
